For this test, the system named is T1, LOC_OS04G41100-cb001.
T1 sequence (whole entry): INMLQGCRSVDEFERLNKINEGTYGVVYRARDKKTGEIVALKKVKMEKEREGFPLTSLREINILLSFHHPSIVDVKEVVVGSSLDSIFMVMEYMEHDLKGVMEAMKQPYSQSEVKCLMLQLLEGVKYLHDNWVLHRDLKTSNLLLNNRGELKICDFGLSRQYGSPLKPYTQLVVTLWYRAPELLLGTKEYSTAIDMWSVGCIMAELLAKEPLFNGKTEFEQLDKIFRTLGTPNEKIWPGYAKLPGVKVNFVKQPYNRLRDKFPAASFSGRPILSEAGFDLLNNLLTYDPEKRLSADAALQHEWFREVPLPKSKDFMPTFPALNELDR
Kind of test: thermal shift delta Tm vs DMSO control; higher = stronger stabilization (binding). The note with it: 12.5 µM; protein concentration 2 µM. The procedure, abridged: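 Compounds dissolved in DMSO were added to purified rice kinase domain constructs, which had been expressed in E. coli, for differential scanning fluorimetry. Each well held 19.5 μl of 2 μM kinase in 100 mM potassium phosphate pH 7.5, 150 mM NaCl, 10% glycerol and 5 × SYPRO Orange. Fluorescence was followed from 25°C to 95°C at a rate of 0.05°C/s. Shifts in Boltzmann-fitted melting temperature are triplicate means relative to DMSO-only protein.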
Turning to `CCn1c(=O)c(-c2ccc(-c3cncs3)cc2Cl)cc2cnc(Nc3ccc(N4CCN(C)CC4)cc3)nc21`, the “thermal shift delta Tm” value was determined as 0.58 °C.

Turning to `CNC(=O)c1cccc(-c2ccc3c(N4CCOC[C@@H]4C)nc(N4CCOC[C@@H]4C)nc3n2)c1` [Vistusertib (AZD2014)], the “thermal shift delta Tm” value was determined as 0.11 °C.

Consider `CC(C)S(=O)(=O)c1ccc2nccc(Nc3ccc4scnc4c3)c2c1`, for which the “thermal shift delta Tm” value amounted to 0.32 °C.

For `Cn1cc(-c2ccc3ncc(Cc4ccc5ncccc5c4)n3n2)cn1`, the “thermal shift delta Tm” value was found to be 0.07 °C.

With `N#Cc1ccc2ncnc(NCCc3ccccc3)c2c1` [Senexin A], the “thermal shift delta Tm” value came out at 0.25 °C.

Regarding `O=C1NC(=O)/C(=C/c2ccc3nccc(-c4ccncc4)c3c2)S1`, the “thermal shift delta Tm” value worked out at 0.48 °C.

Consider `Cn1cnc2c(F)c(Nc3ccc(Br)cc3F)c(C(=O)NOCCO)cc21`, for which the “thermal shift delta Tm” value stood at 0.46 °C.

Turning to `Cc1cc(Nc2ncc(Cl)c(Nc3ccccc3S(=O)(=O)C(C)C)n2)c(OC(C)C)cc1C1CCNCC1` [Ceritinib (LDK378)], the “thermal shift delta Tm” value amounted to 0.26 °C.

For `Cc1nc2ccc(-n3ncc(C(=O)c4cc5ccccc5[nH]4)c3N)cc2[nH]1`, the “thermal shift delta Tm” value was -0.16 °C.

As to `C=C[C@@](C)(/C=C/c1ccc(O)cc1)CCC=C(C)C` [Bakuchiol], the “thermal shift delta Tm” value came to 0.44 °C.

Consider `C=CC(=O)Nc1cccc(Nc2nc(Nc3ccc(N4CCN(C(C)=O)CC4)cc3OC)ncc2C(F)(F)F)c1` [Rociletinib (CO-1686, AVL-301)], for which the “thermal shift delta Tm” value stood at 0.4 °C.

On to `CCCS(=O)(=O)Nc1ccc(F)c(C(=O)c2c[nH]c3ncc(-c4ccc(Cl)cc4)cc23)c1F` [Vemurafenib (PLX4032, RG7204)], for which the “thermal shift delta Tm” value was found to be 0.68 °C.

Take `COc1cc(OC)c(C=C2C(=O)Nc3ccccc32)c(OC)c1`: the “thermal shift delta Tm” value stood at 0.2 °C.

Regarding `CCN(CC)CCCC(C)Nc1nc(C)cc(Nc2ccc3nc(C)cc(N)c3c2)n1` (centres undefined), the “thermal shift delta Tm” value is 0.23 °C.

Source of the values: the supplement of paper PMC9694430.
